The values below come from PubChem BioAssay AID602393 (Broad Institute, 2012).

About 7,000 (2%) of roughly 350,000 compounds were called active. This excerpt belongs to a sample that is enriched for actives. A number with no mark means an inactive call. Rule as the data show it: active = activation above about 40%; inconclusive = no clear call, values can overlap the other calls; inactive = below that.

This test can be described thus: raisers of Bmi1 knock-in reporter signal – mouse ES cells, Bmi1 luciferase knock-in, single point, esBAF inhibitor project, primary screen (AID 602393).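 Also: 0% = median of the plate's neutral control wells and 100% = double that signal; a rise in the Bmi1 reporter signal indicates esBAF inhibition.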 The following applies: 24 h, at 12.5 µM, hits give high values, 100% = twice the neutral-well signal.
On to `Cc1ccc(OCC(=O)Nc2ccc(N3CCN(C(=O)c4ccco4)CC3)cc2)c(C)c1`, for which the reporter increase is 0.555%. With `CNC[C@@H]1Oc2cc(-c3ccccc3OC)ccc2S(=O)(=O)N([C@H](C)CO)C[C@H]1C` the figure was -6.68%. The value for `CC(=O)NC(c1cccc(F)c1)c1nc(-c2cccc(F)c2)cs1` (configuration not stated) was 1.42%. The value for `Cc1nn(-c2ccccc2)c(CC(C)(C)C(=O)O)c1C(=O)O` was -1.54%. On to `CS(=O)(=O)Nc1cccc(C2=NN(C(=O)c3cccc(F)c3)C(c3cccs3)C2)c1` (configuration not stated), for which the reporter increase was 5.14%. With `C[C@@H]1CCCCO[C@@H](CN(C)C(=O)c2ccccc2)[C@@H](C)CN([C@@H](C)CO)C(=O)c2cc(NS(=O)(=O)c3ccccc3)ccc2O1` the figure was 12.6%. For `CCN(CC(=O)NCCc1ccccc1)S(=O)(=O)c1ccc(C)cc1`, the reporter increase is -2.78%. With `COCCNC(=O)C[C@@H]1C[C@@H]2c3cc(NC(=O)Nc4ccc(C(F)(F)F)cc4)ccc3O[C@@H]2[C@@H](CO)O1`, the reporter increase was -4.42%. The value for `CC(C)NC(=O)N(C)C[C@@H]1Oc2c(cccc2N(C)C)C(=O)N([C@@H](C)CO)C[C@H]1C` was -5.01%; that for `CC(C)n1c(=O)[nH]c2cc(C(=O)Nc3ccccc3)ccc21` was 46.7% (active); that for `CC(C)CC#Cc1cnc2c(c1)C(=O)N([C@H](C)CO)C[C@H](C)[C@@H](CN(C)Cc1ccccc1C(=O)O)O2` was -5.98%. `C[C@@H]1CN([C@@H](C)CO)C(=O)CCCn2cc(nn2)CO[C@@H]1CN(C)Cc1ccccc1C(=O)O`: the reporter increase was -3.04%. With `Cc1noc(C)c1COC(=O)c1cc2ccccc2cc1O`, the reporter increase is -1.05%. Regarding `CCCN(C)C[C@@H]1Oc2ncc(-c3cccc(C(=O)N(C)C)c3)cc2C(=O)N([C@H](C)CO)C[C@@H]1C`, the reporter increase was -6.02%. With `O=C(Nc1ccc(F)cc1)C(=O)c1cn(CC(=O)N2CCOCC2)c2ccccc12` the figure was 41% (active); with `O=C(N/N=C/c1c[nH]c2ccccc12)c1ccccc1O`, 51.9% (active); with `COc1ccccc1NC(=O)N(C)C[C@@H]1Oc2ncc(Br)cc2C(=O)N([C@@H](C)CO)C[C@@H]1C`, -5.49%. The value for `Cc1noc(C)c1S(=O)(=O)N(C)C[C@@H]1OCCCC[C@H](C)Oc2ccc(NC(=O)Nc3ccc4c(c3)OCO4)cc2C(=O)N([C@H](C)CO)C[C@H]1C` was 2%. With `O=C(NCC[C@H]1CC[C@H](NC(=O)C2CC2)[C@@H](CO)O1)c1cc(Cl)cc(Cl)c1` the figure was 1.12%; with `Cc1cccnc1CC(C)NC(=O)c1cc(COc2cncc(Cl)c2)on1` (configuration not stated), 9.52%; with `O=C(Cc1cccs1)Nc1ccc([N+](=O)[O-])cc1`, 1.47%.

Take `COc1ccccc1CNC(=O)C[C@@H]1CC[C@H]2[C@@H](COc3ccc(NS(=O)(=O)c4ccc(C)cc4)cc3C(=O)N2C)O1`: the reporter increase is 1.61%. The value for `CCCCC(=O)Nc1cc(C)c2c(=O)oc3ccccc3c2n1` was -4.09%; that for `CN(Cc1ccccc1)C(=O)CSc1nc2ccccc2[nH]1` was 36%; that for `O=S(=O)(Nc1ccc2nc(-c3ccco3)[nH]c2c1)c1ccccc1` was 60.3% (active). With `Cc1ccc(/C=N/NC(=O)Cn2nc(C)c(Br)c2C)o1` the figure was -0.989%; with `Cn1c(SCC(=O)c2ccc(F)cc2)nnc1-c1ccccn1`, 39.1%. The value for `Cc1ccnc(NC(=O)c2ccc(Cl)c([N+](=O)[O-])c2)c1` was 30.4%.

Take `CCOc1cccc(C(=O)Nc2nnc(-c3cccs3)s2)c1`: the reporter increase was 50% (active). Take `COc1ccccc1CSc1nc2ccccc2[nH]1`: the reporter increase is 69.6% (active).

For the compound `CCOc1ccc(/C=C(/C#N)c2nnc(N3CCOCC3)n2-c2ccccc2)cc1OC`, the reporter increase was 2.69%. With `Cc1ccc(C(=O)Nc2ncccc2C)cc1S(=O)(=O)N1CCOCC1` the figure was 3.68%; with `O=C(CCSc1ccccc1)N1CCN(c2ccccc2F)CC1`, 65.1% (active). For the compound `Cc1noc(C)c1S(=O)(=O)Nc1ccc2c(c1)C(=O)N([C@H](C)CO)C[C@@H](C)[C@@H](CN(C)S(=O)(=O)c1ccc(Cl)cc1)O2`, the reporter increase was 6.53%. With `CCS(=O)(=O)c1ccc(-c2cccc(NC(=O)c3ccc(Br)o3)c2)nn1` the figure was -4.52%; with `CCCn1nnnc1NC(=O)COc1ccc(Cl)cc1C`, -3.97%. With `C[C@@H]1CN([C@H](C)CO)C(=O)c2cc(C#CC3CC3)cnc2O[C@@H]1CN(C)Cc1ccccn1` the figure was -2.08%. For the compound `COc1ccc(CCNC(=O)c2c(C)nn(-c3ccccc3)c2Cl)cc1`, the reporter increase is -5.69%. The value for `Cc1cc(NC(=O)CSc2nc3c(cc2C#N)CCCCC3)no1` was -7.82%; that for `CCCN(C)C[C@@H]1Oc2cc(-c3ccc(C)cc3)ccc2S(=O)(=O)N([C@@H](C)CO)C[C@H]1C` was -1.82%. The value for `O=C(CN1CCOCC1)Nc1ccc(NC(=O)CN2CCOCC2)c(Cl)c1` was 3.57%; that for `CCCNC(=O)C[C@H]1C[C@@H]2c3cc(NC(=O)C4CCOCC4)ccc3O[C@@H]2[C@H](CO)O1` was -3.13%; that for `COc1ccc(CN2C[C@@H](C)[C@H](OC)CN(C)C(=O)c3cc(NC(C)=O)ccc3OC[C@@H]2C)cc1` was 1.02%. With `O=C(CSc1nc2ccccc2c(=O)n1-c1ccc(F)cc1)NC1CC1` the figure was -5.85%; with `COc1ccc2cc(C(=O)O)n(CC(=O)c3ccccc3)c2c1`, -1.55%; with `CC(C)NC(=O)N[C@@H]1CC[C@H](CCn2cc(-c3ccccc3)nn2)O[C@H]1CO`, 1.66%. With `C/C(=N\Nc1nncc2ccccc12)c1ccc(Cl)c([N+](=O)[O-])c1`, the reporter increase was 50.9% (active). The value for `COc1ccc(Nc2oc(-c3ccccc3Cl)nc2C#N)cc1` was 11.5%. As for `O=C(CCc1ccccc1F)N1CCN(c2ccccc2)CC1`, the reporter increase is 1.91%.

`O=C(NCC[C@H]1CC[C@H](NS(=O)(=O)c2ccccc2)[C@H](CO)O1)c1cc(Cl)cc(Cl)c1`: the reporter increase is 1.99%.

As for `C[C@@H]1CN([C@@H](C)CO)C(=O)c2cc(NS(=O)(=O)c3ccccc3)ccc2O[C@H]1CN(C)S(=O)(=O)c1ccc(Cl)cc1`, the reporter increase was 11.7%.

Take `Cc1ccoc1C(=O)Nc1cccc(Oc2ccccc2)c1`: the reporter increase is 69.9% (active).
